Shn3 inh set2: inhibitors of Schnurri-3 3'UTR reporter in osteoblasts | Clone20 osteoblast Shn3 3'UTR firefly luciferase, 24 h | inhibition, % at 12.5 µM | 360,000 tested, 0.52% active;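 active means mean inhibition of at least 75% with every replicate also reaching 75%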;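 further: 0% = median of neutral control wells and 100% = pilot-screen positive control compound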
Mdm2 MdmX PPI: disrupts the human Mdm2-MdmX interaction. inhibition, % at 8 µM. 330,000 tested, 3% active. AID 485346. SaOS-2 split-luciferase Mdm2/MdmX complementation, luminescence. O15151+Q00987;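 active means inhibition of at least 50% at 8 µM in the primary screen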
Target sequence (O15151 whole entry, looked up): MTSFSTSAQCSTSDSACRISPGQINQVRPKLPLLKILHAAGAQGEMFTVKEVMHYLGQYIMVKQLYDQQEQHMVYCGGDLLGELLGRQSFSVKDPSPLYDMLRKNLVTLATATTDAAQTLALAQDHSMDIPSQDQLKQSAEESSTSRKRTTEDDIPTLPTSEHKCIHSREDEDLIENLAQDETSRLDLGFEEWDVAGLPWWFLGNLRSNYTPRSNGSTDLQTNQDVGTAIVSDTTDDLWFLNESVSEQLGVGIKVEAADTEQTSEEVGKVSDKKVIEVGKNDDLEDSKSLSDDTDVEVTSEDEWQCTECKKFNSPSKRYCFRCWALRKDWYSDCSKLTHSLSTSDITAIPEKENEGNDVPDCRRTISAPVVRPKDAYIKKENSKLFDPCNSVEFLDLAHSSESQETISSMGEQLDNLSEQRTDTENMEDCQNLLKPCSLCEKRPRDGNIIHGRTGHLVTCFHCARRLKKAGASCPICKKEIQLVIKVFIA
Target sequence (Q00987 whole entry, looked up): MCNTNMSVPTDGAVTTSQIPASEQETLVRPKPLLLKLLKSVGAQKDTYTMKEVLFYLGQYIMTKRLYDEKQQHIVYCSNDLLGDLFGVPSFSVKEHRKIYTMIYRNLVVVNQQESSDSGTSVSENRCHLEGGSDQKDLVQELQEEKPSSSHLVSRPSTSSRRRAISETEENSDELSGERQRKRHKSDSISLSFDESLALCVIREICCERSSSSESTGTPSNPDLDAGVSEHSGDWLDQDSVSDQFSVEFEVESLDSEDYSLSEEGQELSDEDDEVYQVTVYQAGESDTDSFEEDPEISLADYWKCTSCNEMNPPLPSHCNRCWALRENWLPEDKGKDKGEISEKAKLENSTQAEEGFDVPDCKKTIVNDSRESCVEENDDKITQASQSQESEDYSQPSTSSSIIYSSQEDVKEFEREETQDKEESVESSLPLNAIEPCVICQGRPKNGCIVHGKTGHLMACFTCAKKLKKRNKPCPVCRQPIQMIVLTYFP
697 NFkB inh: lowers PMA/ionomycin-induced NF-kB signal in 697 B cells | 330,000 tested, 0.33% active | inhibition, % at 4 µM | 697 B-cell NF-kB luciferase reporter, 16 h; in the data active means inhibition above about 35%
Jurkat NFkB inh: inhibitors of the PMA/ionomycin-induced NF-kB reporter in Jurkat cells; PMA/ionomycin-induced NF-kB luciferase reporter, luminescence; inhibition, % at 4 µM; 330,000 tested, 0.53% active; AID 435003; in the data active means inhibition above about 50%
Gli-Sufu antag: blocks Gli-Sufu signaling in a luciferase reporter; inhibition, % at 5 µM; 340,000 tested, 0.74% active; Sufu-KO-LIGHT fibroblasts, Gli luciferase reporter luminescence;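 active means inhibition above about 55%, limit read from the data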;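 further: 0% = DMSO-treated cells and 100% = wells with medium but no cells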
Gli-Sufu confirm: confirmation of Gli-SUFU pathway antagonists | Sufu-KO-LIGHT cells, Gli luciferase reporter, luminescence | shares compounds with Gli-Sufu antag | 2,500 tested, 40% active | inhibition, % at 5 µM;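 active means mean inhibition at 5 µM reaching about 45%, limit read from the data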;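 further: plate controls were DMSO-treated cells for no effect and wells lacking cells for full effect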
SufuKO cytotox: cytotoxic in Gli-SUFU antagonist counter-screen; shares compounds with Gli-Sufu antag; Sufu-KO-LIGHT cells cytotoxicity, ATP luminescence; cytotoxicity, % at 5 µM; 2,500 tested, 32% active; AID 651994;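 active means mean cytotoxicity at 5 µM above about 25%, limit read from the data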;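 further: cells exposed to compound overnight for roughly 16 to 18 hours; plate controls were DMSO wells with cells for no effect and medium without cells for full effect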
Wnt3a counter: inhibits Wnt3a reporter, counter-screen for Gli-SUFU antagonists; shares compounds with Gli-Sufu antag; Wnt-LIGHT cells, Wnt3a-driven luciferase reporter, luminescence; inhibition, % at 6.25 µM; 2,500 tested, 20% active;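 active means mean inhibition above about 25%, limit read from the data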
* = called active by the depositor; . = no result shown. Sampled rows, rich in hits. Any-hit rate of the full collection: about 3.8%.

SMILES | Shn3 inh set2 | Mdm2 MdmX PPI | 697 NFkB inh | Jurkat NFkB inh | Gli-Sufu antag | Gli-Sufu confirm | SufuKO cytotox | Wnt3a counter
COc1ccc2c(c1)C(NC(C)=O)CCc1cc(OC)c(OC)c(OC)c1-2 (stereo not given) | 10 | . | . | . | 50 | 50* | 64* | 3
Cc1ccc2c(c1)C1CN(C)CCC1N2C(=O)c1ccc(Br)o1 (stereo not given) | 11 | 17 | 8 | -8 | -17 | . | . | .
CNCC(O)c1cccc(OC(=O)c2ccccc2C)c1 (stereo not given) | -7 | 0 | -9 | -9 | -24 | . | . | .
O=C(CF)NC(NC(=S)Nc1ccccc1O)C(Cl)(Cl)Cl (stereo not given) | 6 | 25 | 10 | -10 | 87* | 17 | 20 | -17
Cc1cc(OC(=O)N(C)C)nc(-c2ccc(C)c(Cl)c2)n1 | 26 | 14 | 22 | -14 | -4 | . | . | .
CC12CC[C@H]3[C@@H](CCC4(O)C[C@H](O)CCC34/C=N/NC(=O)Cc3ccccc3)C1(O)CCC2C1=CC(=O)OC1 (stereo not given in full) | -5 | -36 | -1 | -10 | 2 | . | . | .
Cc1cc(OCC(=O)N[C@H](C(=O)O)c2ccccc2)c2c3c(c(=O)oc2c1)CCC3 | -12 | 8 | 14 | 10 | 3 | . | . | .
CN1/C(=C\C=Nc2ccccc2)C(C)(C)c2ccccc21 | 69 | 8 | -60 | 3 | 59* | 59* | 27* | 7
COC1/C=C/C=C(\C)Cc2cc(O)c(Cl)c(c2)N(C)C(=O)CC(OC(=O)C(C)C)C2(C)OC2C(C)C2CC1(O)NC(=O)O2 (stereo not given) | -15 | . | . | . | 54 | 61* | 58* | -5
CCOc1cc2c(cc1OCC)-n1cccc1C(c1ccccc1O)NC2 (stereo not given) | 19 | 20 | 1 | -19 | 3 | . | . | .
CNP1(NC)=NC(C(F)(F)F)=NC(C(F)(F)F)=N1 | -32 | -2 | -22 | -43 | 56* | 11 | 6 | -6
